# “And” between values parts separate entries of the source, which are not always exact repeats. Equal values may be shown once. A structure can be active in one record and inactive in another. The source made the active and inactive calls. Rule for the calls: active = hit-call score of the fitted dose curve at least 0.9, where 1 is the maximum; inactive = score below 0.9.
# Read-out: Matrix Metallopeptidase 1 (MMP1), MMP1 (gene 4312)
# Assay: BSK_BF4T_MMP1: BioMAP Diversity Plus: BF4T Assay for Matrix Metallopeptidase 1 (MMP1) Biomarker Activity (AID 2284270)
# Conditions: primary human bronchial epithelial cells with fibroblasts
# Summary of the method: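 MMP-1 quantified by ELISA in primary human bronchial epithelial/dermal fibroblast co-cultures, 24 hours post-dosing, with DMSO as baseline; parallel sulforhodamine B staining (560 nm) tracks overt cytotoxicity.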
Compound,outcome,AC50
O=C(O)CCC(F)(F)C(F)(F)C(F)(F)C(F)(F)C(F)(F)C(F)(F)F,inactive,–
O=C(CC(=O)C(F)(F)C(F)(F)C(F)(F)F)c1cccs1,–,19.3 µM (active) and 17 µM (active)
O=S(=O)(O)C(F)(F)C(F)(F)C(F)(F)C(F)(F)C(F)(F)C(F)(F)C(F)(F)C(F)(F)C(F)(F)C(F)(F)F,inactive,–
O=P(O)(O)CCC(F)(F)C(F)(F)C(F)(F)C(F)(F)C(F)(F)C(F)(F)F,inactive,–
O=P(O)(O)CCC(F)(F)C(F)(F)C(F)(F)C(F)(F)C(F)(F)C(F)(F)C(F)(F)C(F)(F)F,inactive,–
O=C(O)C(F)(F)OC(F)(F)C(F)(F)OC(F)(F)C(F)(F)OC(F)(F)C(F)(F)C(F)(F)C(F)(F)F,inactive,–
C=CC(=O)OCCC(F)(F)C(F)(F)C(F)(F)C(F)(F)C(F)(F)C(F)(F)C(F)(F)C(F)(F)F,inactive,–
CN(CCO)S(=O)(=O)C(F)(F)C(F)(F)C(F)(F)C(F)(F)C(F)(F)C(F)(F)C(F)(F)C(F)(F)F,inactive,–
CN(Cc1cnc2nc(N)nc(N)c2n1)c1ccc(C(=O)N[C@@H](CCC(=O)O)C(=O)O)cc1,inactive,–
OCC(F)(F)C(F)(F)C(F)(F)C(F)(F)C(F)(F)C(F)(F)C(F)(F)C(F)(F)C(F)(F)C(F)(F)C(F)(F)F,inactive,–
O=C(O)CCC(F)(F)C(F)(F)C(F)(F)C(F)(F)C(F)(F)F,inactive,–

# Read-out: Matrix Metallopeptidase 3 (MMP3), MMP3 (gene 4314)
# Assay: BSK_BF4T_MMP3: BioMAP Diversity Plus: BF4T Assay for Matrix Metallopeptidase 3 (MMP3) Biomarker Activity (AID 2284271)
# Conditions: primary human bronchial epithelial cells with fibroblasts
# Summary of the method: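 MMP-3 level read by ELISA after 24 h chemical exposure of bronchial epithelial cell/dermal fibroblast co-cultures, fitted upward relative to DMSO. Parallel cultures stained with 0.1% SRB after TCA fixation gauge overt cytotoxicity.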
Compound,outcome,AC50
O=C(O)CCC(F)(F)C(F)(F)C(F)(F)C(F)(F)C(F)(F)C(F)(F)F,inactive,–
O=C(CC(=O)C(F)(F)C(F)(F)C(F)(F)F)c1cccs1,–,37.6 µM (active) and 25.2 µM (active)
O=S(=O)(O)C(F)(F)C(F)(F)C(F)(F)C(F)(F)C(F)(F)C(F)(F)C(F)(F)C(F)(F)C(F)(F)C(F)(F)F,inactive,–
O=P(O)(O)CCC(F)(F)C(F)(F)C(F)(F)C(F)(F)C(F)(F)C(F)(F)F,inactive,–
O=P(O)(O)CCC(F)(F)C(F)(F)C(F)(F)C(F)(F)C(F)(F)C(F)(F)C(F)(F)C(F)(F)F,inactive,–
O=C(O)C(F)(F)OC(F)(F)C(F)(F)OC(F)(F)C(F)(F)OC(F)(F)C(F)(F)C(F)(F)C(F)(F)F,–,14.4 µM (active) and 8.19 µM (active)
C=CC(=O)OCCC(F)(F)C(F)(F)C(F)(F)C(F)(F)C(F)(F)C(F)(F)C(F)(F)C(F)(F)F,inactive,–
CN(CCO)S(=O)(=O)C(F)(F)C(F)(F)C(F)(F)C(F)(F)C(F)(F)C(F)(F)C(F)(F)C(F)(F)F,inactive,–
CN(Cc1cnc2nc(N)nc(N)c2n1)c1ccc(C(=O)N[C@@H](CCC(=O)O)C(=O)O)cc1,inactive,–
OCC(F)(F)C(F)(F)C(F)(F)C(F)(F)C(F)(F)C(F)(F)C(F)(F)C(F)(F)C(F)(F)C(F)(F)C(F)(F)F,inactive,–
O=C(O)CCC(F)(F)C(F)(F)C(F)(F)C(F)(F)C(F)(F)F,inactive,–

# Read-out: Tissue plasminogen activator (tPA), PLAT (gene 5327)
# Assay: BSK_BF4T_tPA: BioMAP Diversity Plus: BF4T Assay for Tissue plasminogen activator (tPA) Biomarker Activity (AID 2284272)
# Conditions: primary human bronchial epithelial cells with fibroblasts
# Summary of the method: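 tPA level quantified by ELISA at 24 h post-treatment in bronchial epithelial/dermal fibroblast co-cultures, gain of signal scored against DMSO baseline. Parallel cultures stained with 0.1% SRB (560 nm) to flag overt cytotoxicity.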
Compound,outcome,AC50
O=C(O)CCC(F)(F)C(F)(F)C(F)(F)C(F)(F)C(F)(F)C(F)(F)F,inactive,–
O=C(CC(=O)C(F)(F)C(F)(F)C(F)(F)F)c1cccs1,–,30 µM (active)
O=S(=O)(O)C(F)(F)C(F)(F)C(F)(F)C(F)(F)C(F)(F)C(F)(F)C(F)(F)C(F)(F)C(F)(F)C(F)(F)F,inactive,2.39 µM (active)
O=P(O)(O)CCC(F)(F)C(F)(F)C(F)(F)C(F)(F)C(F)(F)C(F)(F)F,inactive,14.6 µM (active)
O=P(O)(O)CCC(F)(F)C(F)(F)C(F)(F)C(F)(F)C(F)(F)C(F)(F)C(F)(F)C(F)(F)F,inactive,19.2 µM (active)
O=C(O)C(F)(F)OC(F)(F)C(F)(F)OC(F)(F)C(F)(F)OC(F)(F)C(F)(F)C(F)(F)C(F)(F)F,–,8.23 µM (active) and 8.02 µM (active)
C=CC(=O)OCCC(F)(F)C(F)(F)C(F)(F)C(F)(F)C(F)(F)C(F)(F)C(F)(F)C(F)(F)F,inactive,–
CN(CCO)S(=O)(=O)C(F)(F)C(F)(F)C(F)(F)C(F)(F)C(F)(F)C(F)(F)C(F)(F)C(F)(F)F,inactive,–
CN(Cc1cnc2nc(N)nc(N)c2n1)c1ccc(C(=O)N[C@@H](CCC(=O)O)C(=O)O)cc1,inactive,–
OCC(F)(F)C(F)(F)C(F)(F)C(F)(F)C(F)(F)C(F)(F)C(F)(F)C(F)(F)C(F)(F)C(F)(F)C(F)(F)F,inactive,–
O=C(O)CCC(F)(F)C(F)(F)C(F)(F)C(F)(F)C(F)(F)F,inactive,–

# Read-out: Plasminogen Activator Inhibitor-1 (PAI1), SERPINE1 (gene 5054)
# Assay: BSK_BF4T_PAI1: BioMAP Diversity Plus: BF4T Assay for Plasminogen Activator Inhibitor-1 (PAI1) Biomarker Activity (AID 2284273)
# Conditions: primary human bronchial epithelial cells with fibroblasts
# Summary of the method: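 PAI-1 levels quantified by ELISA 24 h post-dosing in bronchial epithelial cell plus dermal fibroblast cultures. Signal gain referenced to DMSO baseline. Sulforhodamine B total-protein staining of parallel wells checked cytotoxicity.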
Compound,outcome,AC50
O=C(O)CCC(F)(F)C(F)(F)C(F)(F)C(F)(F)C(F)(F)C(F)(F)F,inactive,–
O=C(CC(=O)C(F)(F)C(F)(F)C(F)(F)F)c1cccs1,–,16.9 µM (active) and 15.5 µM (active)
O=S(=O)(O)C(F)(F)C(F)(F)C(F)(F)C(F)(F)C(F)(F)C(F)(F)C(F)(F)C(F)(F)C(F)(F)C(F)(F)F,inactive,–
O=P(O)(O)CCC(F)(F)C(F)(F)C(F)(F)C(F)(F)C(F)(F)C(F)(F)F,inactive,–
O=P(O)(O)CCC(F)(F)C(F)(F)C(F)(F)C(F)(F)C(F)(F)C(F)(F)C(F)(F)C(F)(F)F,inactive,–
O=C(O)C(F)(F)OC(F)(F)C(F)(F)OC(F)(F)C(F)(F)OC(F)(F)C(F)(F)C(F)(F)C(F)(F)F,–,19.1 µM (active) and 16.2 µM (active)
C=CC(=O)OCCC(F)(F)C(F)(F)C(F)(F)C(F)(F)C(F)(F)C(F)(F)C(F)(F)C(F)(F)F,inactive,–
CN(CCO)S(=O)(=O)C(F)(F)C(F)(F)C(F)(F)C(F)(F)C(F)(F)C(F)(F)C(F)(F)C(F)(F)F,inactive,–
CN(Cc1cnc2nc(N)nc(N)c2n1)c1ccc(C(=O)N[C@@H](CCC(=O)O)C(=O)O)cc1,inactive,–
OCC(F)(F)C(F)(F)C(F)(F)C(F)(F)C(F)(F)C(F)(F)C(F)(F)C(F)(F)C(F)(F)C(F)(F)C(F)(F)F,inactive,–
O=C(O)CCC(F)(F)C(F)(F)C(F)(F)C(F)(F)C(F)(F)F,inactive,–

# Source: PubChem BioAssay (EPA / NIEHS)
